From PubChem
L3MBTL1 block: L3MBTL1 (human) inhibition; Q9Y468; AlphaScreen L3MBTL1–H3K9me1 peptide binding; Potency, µM (series often up to 57.1 µM), for the others: at the highest dose activity, negative = inhibition, most hits filed as inhibitors; hit rate 0.66% among 230,000; AID 485360; further: on the % scale 0 is the no-effect control and ±100 the full control effect; nearly all actives have a fitted effect of over 60% in size
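Read-out is AlphaScreen signal from streptavidin donor and nickel chelate acceptor beads (10 ug/mL final each) bridging L3MBTL1 (50 nM) and biotinylated K9-monomethylated H3(1-15) peptide (75 nM), after 30 min compound exposure at room temperature.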
POLI inh: inhibitors of human DNA polymerase iota; Pol iota fluorescent replication assay, 10 min; hit rate 1% among 390,000; AID 588590; Potency, µM (doses to about 115 µM), for inactives: at the highest dose activity, negative = inhibition, usual class: inhibitors; Q9UNA4
Target sequence (Q9UNA4 whole entry, looked up): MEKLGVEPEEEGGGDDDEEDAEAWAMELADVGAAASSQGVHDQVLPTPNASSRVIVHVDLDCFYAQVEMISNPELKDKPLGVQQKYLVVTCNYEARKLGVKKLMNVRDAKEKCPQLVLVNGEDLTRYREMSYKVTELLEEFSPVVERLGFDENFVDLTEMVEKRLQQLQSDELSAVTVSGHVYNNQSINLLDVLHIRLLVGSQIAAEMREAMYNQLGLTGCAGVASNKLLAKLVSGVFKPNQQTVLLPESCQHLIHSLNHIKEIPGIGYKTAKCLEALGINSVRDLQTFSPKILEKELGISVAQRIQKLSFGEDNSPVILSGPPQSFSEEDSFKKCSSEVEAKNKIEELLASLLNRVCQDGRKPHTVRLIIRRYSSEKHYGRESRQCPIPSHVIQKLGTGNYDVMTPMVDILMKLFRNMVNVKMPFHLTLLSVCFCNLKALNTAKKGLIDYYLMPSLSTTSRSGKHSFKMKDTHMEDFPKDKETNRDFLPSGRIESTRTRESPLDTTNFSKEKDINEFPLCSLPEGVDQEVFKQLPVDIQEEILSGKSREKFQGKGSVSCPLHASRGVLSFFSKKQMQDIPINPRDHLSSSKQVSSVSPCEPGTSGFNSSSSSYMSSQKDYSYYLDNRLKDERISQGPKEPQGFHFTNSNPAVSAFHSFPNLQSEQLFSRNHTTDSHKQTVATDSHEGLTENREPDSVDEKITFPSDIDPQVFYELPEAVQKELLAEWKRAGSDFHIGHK
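Fluorescent replication assay read twice, at 0 min and 10 min after adding 50 nM (final) substrate. Enzyme (10 nM) and compounds were first incubated 15 min at room temperature; enzyme-free buffer wells were negative controls.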
Pol eta inh-1: blocks human DNA polymerase eta activity; Q9Y253; recombinant Pol eta, fluorescent DNA replication assay; Potency, µM (series often up to 114 µM), inactives show at the top dose activity change, negative = inhibition, actives largely listed as inhibitors; hit rate 1.2% among 390,000; further: on the % scale 0 is the no-effect control and ±100 the full control effect
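Pol eta at 10 nM preincubated with compounds 15 min at room temperature; reaction started with fluorescent substrate (50 nM final) and read kinetically at 0 and 10 min.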
Pol beta inh: inhibitors of human DNA polymerase beta | P06746 | Pol beta primer extension/strand displacement, fluorescence kinetic | Potency, µM (doses to about 114 µM), without a hit: top-dose activity change, negative = inhibition, hits mostly inhibitors | hit rate 1.3% among 340,000 | AID 485314; further: on the % scale 0 is the no-effect control and ±100 the full control effect
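10 nM enzyme + cpd, 15 min RT; start with substrate 50 nM final; read 0 min and after 10 min RT. Corrected, normalized data; 4-parameter Hill curve fit.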
Pol kappa inh-1: inhibitors of human DNA polymerase kappa; purified Pol kappa, fluorescent DNA synthesis assay, 10 min; Q9UBT6; hit rate 0.53% among 400,000; Potency, µM (doses to about 107 µM), inactives show top-dose activity, negative = inhibition, hits mostly inhibitors; further: on the % scale 0 is the no-effect control and ±100 the full control effect
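Inhibition of 10 nM Pol kappa is measured by a fluorescent read-out at 0 and 10 min following addition of 50 nM substrate (final), with a 15-min room-temperature compound preincubation.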
Pol kappa inh-2: confirmation of human DNA polymerase kappa inhibitors; hit rate 76% among 920; purified Pol-kappa, fluorescent strand-displacement substrate; Potency, µM, usual class: inhibitors; shares compounds with Pol eta inh-1
Pol eta inh-2: Pol eta (human) inhibition, cherry-pick confirmation; shares compounds with Pol eta inh-1; Pol eta primer extension, TAMRA/BHQ fluorescence, 10 min; Potency, µM, actives largely listed as inhibitors; hit rate 64% among 2,600
The depositor's hits bear a star; ? = inconclusive; · = no result shown; ! = not confirmed by another sample; [ ] = another dose, or the depositor's remark. Shown are actives, neighbours in structure and some others; about 2.4% of the full set was active somewhere. The call rests on the fitted dose curve; in most records, active means well fitted curve in the direction sought with a large enough effect; inconclusive means small, poorly fitted or top-dose-only effect, or another doubt; inactive means no such curve, though single readings can be large; an effect the other way counts as inactive or inconclusive. Potency means the concentration at half of the fitted maximal effect.

SMILES	L3MBTL1 block	POLI inh	Pol eta inh-1	Pol beta inh	Pol kappa inh-1	Pol eta inh-2	others
CCOC(=O)/C(N=Nc1sc(C(=O)OCC)c(C)c1C(=O)OCC)=C(\C)O	-3.8%	·	·	0.7%	·	·
O=C1Nc2ccccc2C1Cc1ccc(Br)cc1 (configuration not stated)	·	0.8%	-13.2%	10.4%	0.4%	·
O=C1NN(c2ccccc2)C(=O)/C1=C\c1coc2ccc(O)cc2c1=O	·	?	?	?	?	?
C=CCOc1cccc(C2C(C(=O)c3ccco3)=C(O)C(=O)N2Cc2ccco2)c1 (configuration not stated)	·	?	?	3.1%	-12.9%	?
O=C(O)c1cccc(-c2noc(-c3cccc(Cl)c3)n2)c1	?	-3.9%	-14.6%	·	1.7%	·
CCOC(=O)C1=C(O)/C(=C/c2ccc(-c3ccccc3C(=O)O)o2)SC1=Nc1ccc(OC)cc1	-6.3%	?	10µM*	?	-40.2%	42.6*
C=CCn1c(SCC(=O)c2ccc(O)c(O)c2)nnc1-c1cccc(C)c1	?	79.4µM*	15.8µM*	·	44.7µM*	?
O=C(O)c1cccc(-c2ccc(/C=N/NC(=O)C3COc4ccccc4O3)o2)c1 (configuration not stated)	?	?	28.2µM*	20µM*	?	60.1*
O=C(O)c1cc(Cl)ccc1-c1ccc(/C=C/c2cc(C(F)(F)F)[nH]c(=O)n2)o1	?	?	50.1µM*	-29.9%	?	37.9*
CCCCCCCCCOC(=O)CNc1nc(C#N)nc(NCC(=O)OCCCCCCCCC)n1	·	2.6%	·	·	-6.7%	·
O=C(CSc1nc2ccccc2c(=O)n1Cc1ccco1)NCc1ccco1	?	31.6µM*	79.4µM*	?	?	?
CCS(=O)(=O)c1ccc(O)c(NC(=O)c2ccc(S(=O)(=O)N3CCCCCC3)cc2)c1	7.3%	-6.0%	-5.9%	·	-4.7%	·
COc1ccc(CCNC(=O)c2ccc3c(c2)N(Cc2ccccc2Cl)C(=O)c2ccccc2S3)cc1OC	·	18.4%	-23.0%	-19.8%	-12.2%[60.1 µM]	·
CCc1cc2c(=O)c(-c3nc4ccccc4n3C)c(COCC(=O)O)oc2cc1O	-13.4%	25.2%	-14.7%	0.9%	-6.6%	·
O=C(O)C1C2C=CC(C2)C1C(=O)NCc1cccs1 (configuration not stated)	-1.1%	47.4%	-12.5%	?	0.1%	·
CCC(=O)N1CCc2cc(Br)cc(S(=O)(=O)CCC(=O)N(C)c3cccc(C)c3)c21	28.2µM*	6.6%	35.5µM*	44.7µM*	-29.6%	84.9*
CN(Cc1ccccc1)C(=O)C1CCN(S(=O)(=O)c2ccc3nc4c(c(C(=O)O)c3c2)CCCC4)CC1	·	?	28.2µM*	28.2µM*!	79.4µM*	?
O=C(CSc1nc2ccsc2c(=O)n1NC(=O)c1ccccc1)NCc1ccco1	-2.8%	50.1µM*	44.7µM*	?	79.4µM*	?
O=c1oc2ccccc2cc1-c1cn2cc(Cc3ccccc3F)sc2n1	·	14.3%	-6.5%	0.7%	1.4%	·
Cc1cccc2nc(Cn3c(=O)n(-c4ccc(Cl)cc4)c(=O)c4c5c(sc43)CCC5)cc(=O)n12	·	-10.9%	-5.2%	-17.0%	-29.2%	·
O=C(O)CCCC(=O)Nc1ccc(N2CCCC2)cc1	?	?	12.6µM*	-2.1%	35.5µM*	47.8*
Cc1ccc(-n2cc(C(=O)Oc3ccc(F)cc3)c3ccccc3c2=O)cc1	·	11.9%	0.0%	-20.4%	-5.7%[60.1 µM]	·
CN(C)N1C(=O)/C(=C/c2ccco2)SC1=Nc1ccccc1	·	?	-3.4%	·	-19.1%	·
Cc1ccccc1N1C(S)=C(C#N)C(=O)NC1c1ccco1 (configuration not stated)	?	22.4µM*	28.2µM*	28.2µM*	-43.9%	?
Cc1ccc(NC(=O)c2c(C)oc3ncnc(N4CCCCC4)c23)c(C)c1	·	-4.5%	-10.2%	-1.2%	-14.2%	·
SMILES	L3MBTL1 block	POLI inh	Pol eta inh-1	Pol beta inh	Pol kappa inh-1	Pol eta inh-2	others
O=C(NCCn1cc(SCc2ccc(Cl)cc2)c2ccccc21)c1cccs1	·	?	-22.4%	8.6%	4.4%	·
Cc1ccccc1C(=O)N1CCC(N2CCN(Cc3ccc(F)cc3)C(=O)C2=O)CC1	·	8.9%	-17.3%	3.6%	2.9%	·
CCN(C(=O)CCS(=O)(=O)c1cc(Br)cc2c1N(C(=O)C1CC1)CC2)c1cccc(C)c1	·	-6.9%	-6.7%	-17.7%	0.0%	·
COCCCNC(=O)CSc1nc(-c2ccc(OC)cc2)[nH]c1-c1ccc(OC)cc1	·	9.3%	-20.5%	4.2%	-3.0%	·
CSCC[C@H](N)C(=O)N[C@@H](CCCN=C(N)N)C(=O)N[C@@H](Cc1ccccc1)C(=O)N[C@@H](Cc1ccccc1)C(=O)N[C@H](C(=O)O)C(C)C	·	·	·	·	-2.9%[60.1 µM]	·
CC(=O)Nc1ccc(/C=C/c2ccc3cccc([N+](=O)[O-])c3n2)cc1	·	36.1%	2.9%	-1.0%	7.8%	·
N#Cc1c(N)n(-c2cccc(C(=O)O)c2)c2nc3ccccc3nc12	0.2%	31.2%	39.8µM*	4.1%	-14.0%	53.6*
CC1CCN(C(=O)COC(=O)c2ccc([N+](=O)[O-])o2)CC1	-19.4%	50.1µM*	50.1µM*	·	-5.9%	?
COc1ccc(N(C)C(=O)Nc2ccc3nsnc3c2)cc1	-8.0%	84.2%	-6.1%	?	5.3%	·
CN(C)c1cccc(C(=O)OCC(=O)Nc2nccs2)c1	?	?	?	23.1%	-14.7%	?
O=C1NC(=S)N/C1=C/c1cc2c(cc1[N+](=O)[O-])OCO2	·	-10.1%	?	-0.6%	?	84.9*
Cc1ccc(S(=O)(=O)NN2C(=O)/C(=C\c3ccc(Cl)cc3)SC2=S)cc1	·	?	39.8µM*	-17.5%	-8.9%	23.9*
O=C(COC(=O)c1ccc(S(=O)(=O)NCc2ccco2)cc1)Nc1ccccc1	-7.1%	35.2%	-14.8%	·	-16.5%	·
CCN(C(=O)CN1CCCCCC1)c1c(N)n(Cc2ccccc2)c(=O)[nH]c1=O	-6.5%	9.6%	-6.0%	·	-15.7%	·
COc1cc(C)c(NC(C)C(=O)c2c(C)[nH]c3ccccc23)cc1OC (configuration not stated)	·	40.1%	·	·	-13.0%	·
CCc1ccc(OCC(=O)N/N=C\c2ccco2)c([N+](=O)[O-])c1	35.5µM*	20µM*	?	?	79.4µM*	?
CC(C)NS(=O)(=O)c1ccc2[nH]c3nc(SCC(=O)Nc4ccc(F)c(F)c4)nnc3c2c1	·	79.4µM*	·	·	79.4µM*	?
CCOc1cc(/C=C2\CCCC(C(=O)C(F)(F)F)=C2O)ccc1O	-7.9%	7.5%	?	50.1µM*	-0.4%	·	Pol kappa inh-2=75.2*
Cc1ccc(C)c(Cn2nnc3c(=O)[nH]c(C(=O)NCc4ccco4)nc32)c1	-5.5%	22.4µM*	31.6µM*	4.4%	89.1µM*	75.7*
Cc1noc(/C=C/c2ccco2)c1S(=O)(=O)N1CCC(C(=O)Nc2ccc(F)c(Cl)c2)CC1	·	?	-15.3%	13.1%	-12.2%	·
OC[C@@H](O)C(O)[C@H](O)[C@@H](O)CO (some centres not stated)	·	·	·	·	4.8%[60.1 µM]	·
CC(=O)n1cc(N(C(=O)CCl)c2ccc(Cl)cc2)c2ccccc21	2.1%	?	28.2µM*	15.2%	-14.6%	?
